Reference: PubChem BioAssay (NCATS)
Records with an inconclusive call do not appear. A number with no mark means an inactive call. Calls of active or inactive are those of the source. Calls come from the whole dose curve; as a rule, active = well fitted inhibition curve with a large enough effect; inconclusive = small, poorly fitted or top-dose-only effect; inactive = no such curve, though single readings can be large or run the other way.

molecular target: Nuclear receptor subfamily 1 group I member 3 (Homo sapiens) (UniProt Q14994); experiment: qHTS for Constitutive Androstane Receptor (CAR) Antagonist screened against the NCATS CANVASS Library (AID 1347372); conditions: HepG2-hCAR-CYP2B6 luciferase, CITCO-stimulated antagonist mode; series mostly up to 46.1 µM; activity change, negative = inhibition: at the top concentration;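 for activity change, negative = inhibition: cells stimulated with 50 nM CITCO agonist so inhibition reflects antagonism; luciferase from CYP2B6 promoter reporter driven by hCAR in HepG2 cells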
Text: Natural products and their derivatives continue to be wellsprings of nascent therapeutic potential. However, many laboratories have limited resources for biological evaluation, leaving their previously isolated or synthesized compounds largely or completely untested. To address this issue, the Canvass library of natural products was assembled (https://tripod.nih.gov/canvass), in collaboration with academic and industry researchers, for quantitative high-throughput screening (qHTS) across a diverse set of cell-based and biochemical assays. The pure (>85% purity by liquid chromatography/mass spectrometry [LC/MS]) Canvass library of 346 natural products were submitted by 45 academic laboratories and companies around the world. We collected pure natural products to circumvent deconvolution and structure elucidation due to time and resource limitations. The library was formatted into 1536-well plates and evaluated in 50 qHTS (in an 11-pnt concentration series) bioassays with broad scope of disease-relevant mechanisms. The resulting data set from 50 different assays was then systematically analyzed to identify overall trends and specific natural products with interesting biological activities. Reported herein are the results of each individual qHTS and their corresponding assay protocol. The constitutive androstane receptor (CAR) is a nuclear receptor which regulates multiple drug metabolizing enzymes (DMEs) and transporters. Activating CAR will generally increase the transcription and subsequent translation of CYP2B6 and CYP3A4. These two DMEs represent about 50% of the drug metabolizing potential in the body. […] Recently, there have also been studies performed indicating CARs role in energy metabolism and cancer therapy. Therefore, inducing or inhibiting CAR's activity could have a potential effect on diabetes and/or cancer. National Center for Advancing Translational Sciences (NCATS), Rockville, MD National Institute of Health (NIH), Bethesda, Maryland
Material: A double-stable (hCAR and CYP2B6-2.2kb) transfected cell line, derived from human hepatoma (HepG2) cells, was utilized for the duration of the quantitative high-throughput screens. The HepG2-CYP2B6-hCAR cells suspended in DMEM culture medium supplemented with 10% FBS, 5 ug/mL blasticidin, 0.5 mg/mL geneticin, 100 U/mL penicillin and 100 ug/mL streptomycin. CAR Antagonist assay protocol: 1. In a 1536 well, tissue culture treated white solid bottom plates (Greiner Bio-One North America), 4 uL of engineered HepG2-hCAR-CYP2B6 cell solution (final concentration 2500 cells / well) was dispensed using the Multidrop Combi dispenser (Thermo Fisher Scientific). 2. The assay plates were incubated for 4hr at 37C, 5% CO2 to allow the cells to acclimate and attach. 3. Compounds were pin transferred (~23 nL volume) to the assay plates via Wako Pin-tool (Wako Automation, Richmond VA) equipped with a 1536 pin head. The compounds were transferred to columns 5-48 resulting in a final concentration ranging from 0.6nM to 92uM. 4. One uL of CITCO, was added using a Flying Reagent Dispenser to generate a final concentration of 50 nM CITCO inside each well. 5. The assay plates were incubated at 37C, 5% CO2 for 24hr. 6. To measure cell viability, 1 uL of CellTiter-Fluor (Promega) reagent was then added to the assay plates (column 1-48, rows 1-32). The assay plates were incubated for 1hr at 37C, 5% CO2. 7. A first readout of fluorescence signal was acquired via the ViewLux (PerkinElmer) plate reader using a FITC dichroic mirror, excitation 405/10 nm filter, and emission 540/25 nm filter; and using 65 light energy, 1 second exposure, and 2x binning settings. 8. To measure CAR activation, 4 uL of ONE-Glo reagent (Promega) was added to the assay plates (column 1-48, rows 1-32). The assay plates were further incubated at room temperature for 30 min. 9. A second readout of luminescence signal was acquired via the ViewLux plate reader using a clear emission filter, 10 second exposure, 2x binning settings. […]
% is set by controls: 0 for no effect and ±100 for the full control effect; potency is the fitted concentration of half-maximal effect.

Chain of Nuclear receptor subfamily 1 group I member 3 (Homo sapiens) (Q14994 whole entry, looked up): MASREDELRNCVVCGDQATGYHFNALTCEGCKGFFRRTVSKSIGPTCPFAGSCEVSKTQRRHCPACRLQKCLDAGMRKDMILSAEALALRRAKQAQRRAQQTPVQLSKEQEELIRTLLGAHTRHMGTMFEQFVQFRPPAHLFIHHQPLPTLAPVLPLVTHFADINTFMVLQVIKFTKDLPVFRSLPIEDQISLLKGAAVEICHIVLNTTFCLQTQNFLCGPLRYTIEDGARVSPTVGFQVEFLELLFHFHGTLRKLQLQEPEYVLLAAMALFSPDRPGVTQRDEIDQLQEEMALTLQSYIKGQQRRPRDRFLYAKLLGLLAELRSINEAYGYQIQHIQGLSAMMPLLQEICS

SMILES | activity change, negative = inhibition | Potency
[C-]#[N+][C@@]12C(=O)[C@@H]3[C@@H](O[C@@]4(C(=O)N(C)c5cccc1c54)C3(C)C)C(=O)[C@@]2(C)C=C | 30.2% | –
CCC(=O)CCCCC[C@@H]1NC(=O)[C@H]2CCCCN2C(=O)[C@H](C(C)C)NC(=O)[C@H](Cc2cn(OC)c3ccccc23)NC1=O | – | 11.7 µM (active)
C=CC(CCCCC)C1C(=O)NC(=O)C1C(=O)C1C2C(C)CC(C(=O)O)CC2CC1(O)C(=O)/C=C/C (stereo not given) | 37.9% | –
C=CC(CCCCC)C1C(=O)NC(=O)C1C(=O)C1C(/C=C/C)C=CC2CC(C(=O)O)CC(C)C21 (stereo not given) | 2.51% | –
O=Cc1ccc2n1C[C@]1(OC2)O[C@H](CO)[C@@H](O)[C@@H]1O | -0.282% | –
O=C1CC(c2ccc(O)cc2)Oc2cc(O)cc(O)c21 (stereo not given) | 68.8% | –
C/C(=C\CC[C@@H](C)[C@H]1CC[C@]2(C)C3=CCC4C(C)(C)[C@@H](O)C[C@@H](O)[C@]4(C)C3[C@H](O)C[C@@]12C)CO (stereo not given in full) | 15.8% | –
COc1cc(O)c(C(=O)[C@@H]2[C@H](CC=C(C)C)C(C)=CC[C@H]2c2ccccc2)c(O)c1 | – | 33.1 µM (active)
C[C@]12CCC[C@](C)(C(=O)O)[C@@H]1CC[C@@]1(C)c3cocc3CC[C@H]21 | -8.77% | –
C[C@@]12CCC[C@@](C)(C(=O)O)[C@H]1C[C@@H](O)[C@@]13C[C@@H](CC[C@@H]21)[C@](C)(O)C3 | 2.36% | –
CC(C)=CCC[C@]12c3cc4c(cc3CC[C@@]1(C)[C@H](C)CC[C@@H]2O)[nH]c1ccccc14 | -1.79% | –
C/C(=C\[C@H](C)C(=O)/C=C/CC1CC(=O)NC(=O)C1)[C@@H]1OC(=O)/C=C/CC/C=C/C[C@@H](O)[C@@H]1C | – | 18.6 µM (active)
COC(=O)C1=C[C@]23C[C@@H](C)CC[C@@H]2[C@@]2(C)CC[C@@H](C(C)C)[C@@](O)(O3)[C@@H]12 | 9.12% | –
CC(C)C[C@@H]1c2c(O)c(C=O)c(O)c(C=O)c2O[C@]2(C)C=C[C@@H](C(C)C)C[C@H]12 | -3.25% | –
COc1c(O)cc2c(c1O)C(=O)c1c(coc1C)C2=O | 3.9% | –
CO[C@H]1[C@@H](OC(=O)/C(C)=C\[C@@H]2O[C@@H]2[C@H]2O[C@H]2C)[C@H](O)[C@H](OCC23C[C@@H]4[C@H](C)CC[C@H]4C4(C=O)CC2C=C(C(C)C)C34C(=O)O)O[C@@H]1C (stereo not given in full) | 25.2% | –
CC(=O)N[C@H](C)c1nc(/C=C/C=C/C(=O)CC2CC(=O)CC[C@]2(C)O)cs1 (stereo not given in full) | 7.13% | –
CC1=C(C)C(=O)OC(C(C)C2(O)CCC3C4C5OC5C5(O)CC=CC(=O)C5(C)C4CCC32C)C1 (stereo not given) | 135% | –
O=C1c2c(O)cc(O)cc2OC(c2ccc(O)cc2)C1O (stereo not given) | 107% | –
C/C=C/[C@H]1[C@H]2C(=O)c3c(O)c(C)c(O)c(C)c3[C@]1(C(=O)O)C(=O)C=C2C | 0.471% | –

SMILES | activity change, negative = inhibition | Potency
O=C1CC(c2ccc(O)cc2)Oc2cc(O)ccc21 (stereo not given) | 54.2% | –
C=C(C)C(=O)O[C@H]1C[C@@]2(C)OC(=CC2=O)/C(C)=C\[C@H]2OC(=O)C(=C)[C@H]12 | – | 11.7 µM (active)
O=c1cc(-c2ccc(O)c(O)c2)oc2cc(O[C@@H]3O[C@H](CO)[C@@H](O)[C@H](O)[C@H]3O)cc(O)c12 | 102% | –
COC(=O)[C@]1([C@H]2CCC(=O)O2)CC(=O)c2c(O)cc(C)cc2O1 | 2.96% | –
C[C@@]12CCC[C@@](C)(C(=O)O)[C@H]1CC[C@@]13C[C@@H](CC[C@H]12)[C@](C)(O)C3 | -6.03% | –
C/C=C(/CO)C(=O)O[C@@H]1[C@H](O)[C@@H](C(=O)OC)O[C@@H]2C[C@H]3OC(n4cnc5c(N)ncnc54)[C@H](OC)[C@H]3O[C@@]12O (stereo not given in full) | 28.3% | –
CC(C)=CCC[C@]1(C)[C@H]2CC(=O)[C@@]3(CO3)[C@@H]1C2 | 9.61% | –
C=C1C[C@]23C=CC(=O)[C@@](C)(CCCC(C)C(=O)N[C@@H](CO)C(=O)O)[C@@H]2C[C@@H]1CC3 (stereo not given in full) | 6.19% | –
COc1ccc(-c2oc3cc(OC)cc(OC)c3c(=O)c2O)cc1 | 48.3% | –
COC(=O)[C@@]1(C)CCC[C@]2(C)c3cc(OC)ccc3CC[C@@H]12 | 33.4% | –
C/C(=C\[C@@H](C)CC/C=C/CC/C=C/C(=O)O)[C@H](O)[C@H](C)C(=O)CCCC1CC(=O)NC(=O)C1 | 0.436% | –
C[C@@]12C[C@@H](C[C@@H]3C(=O)O[C@@H](c4ccoc4)[C@H](OC(=O)c4ccccc4)[C@@H]31)OC2=O | -2.33% | –
COc1ccc([C@@H]2CC(=O)c3c(cc(O)c(C/C=C(\C)CCC=C(C)C)c3O)O2)cc1 | 30.2% [at 9.19 µM] | –
C/C(=C\[C@@H](C)CC/C=C/CC/C=C/C(=O)O)[C@@H](O)[C@H](C)C(=O)CCCC1CC(=O)NC(=O)C1 | -10.7% | –
CN1C(=O)C(=O)N2C(=C[C@]3(c4c[nH]c5ccccc45)c4ccccc4N[C@H]23)C1=O | -0.686% | –
COC1C(C)OC(OCC23C[C@@H]4[C@H](C)CC[C@H]4C4(C=O)CC2C=C(C(C)C)C34C(=O)O)[C@@H](O)[C@H]1O (stereo not given in full) | 28.5% | –
CC1(C)CC[C@]2(CO)CC[C@]3(C)C(=CCC4[C@@]5(C)CC[C@H](O)C(C)(C)C5CC[C@]43C)C2C1 (stereo not given in full) | -4.03% | –
C=C1C[C@H]2O[C@@H]3[C@@H]4[C@H](CC[C@@](C)(O)[C@@H]42)[C@H](C)COC3(C)[C@@H](OC(=O)CCCCCCC)CC1=O (stereo not given in full) | 42.8% | –
C=C[C@](Cl)(CBr)CCC=C(C)C | 18% | –
COc1cc(C2OCC3C(c4ccc(O)c(OC)c4)OCC23)ccc1O (stereo not given) | 9.55% [at 9.19 µM] | –
